Bioassay records from PubChem BioAssay.
The list is not random: actives were taken first. Their share in the collection is about 2.4%.
M1 ag parental – nonselective activator or artifact in parental CHO-K1 cells. Fluo-8 calcium fluorescence; scaled to maximal ATP response, vehicle zero. activation, % at 3 µM. actives 0.48% (n = 360,000); in the data active = activation above about 15%;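 also: untransfected CHO-K1 host cells lacking M1 receptor as counterscreen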
CHRM1 PAM – positive allosteric modulators of human M1 muscarinic receptor; activation, % at 3 µM; P11229; actives 0.088% (n = 360,000); CHO-K1 hM1, Fluo-8 calcium fluorescence, ACh EC20; 0% = ACh EC20, 100% = maximal ACh; AID 588819; in the data active = activation above about 19%, passing the limit was not always enough
Target sequence (P11229 whole entry, looked up): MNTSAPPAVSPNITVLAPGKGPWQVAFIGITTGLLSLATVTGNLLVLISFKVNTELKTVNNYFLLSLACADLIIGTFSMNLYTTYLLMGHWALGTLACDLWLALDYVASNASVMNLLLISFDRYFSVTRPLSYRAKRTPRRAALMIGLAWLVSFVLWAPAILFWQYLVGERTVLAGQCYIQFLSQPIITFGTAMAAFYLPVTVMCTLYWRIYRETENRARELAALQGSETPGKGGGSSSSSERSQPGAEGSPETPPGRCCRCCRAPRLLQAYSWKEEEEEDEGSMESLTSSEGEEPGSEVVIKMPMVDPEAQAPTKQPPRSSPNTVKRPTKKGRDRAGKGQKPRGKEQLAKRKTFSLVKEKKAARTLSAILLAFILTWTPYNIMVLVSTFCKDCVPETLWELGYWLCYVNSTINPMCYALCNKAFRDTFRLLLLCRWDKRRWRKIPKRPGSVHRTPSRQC
CHRM1 antagonist – blocks human M1 muscarinic receptor; P11229; CHO-K1 hM1, Fluo-8 calcium fluorescence, ACh EC80 antagonist; inhibition, % at 3 µM; actives 1.3% (n = 360,000);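 active = percent inhibition above its own plate's cutoff, namely the mean of that plate's compound wells plus 3 SD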;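 also: peak over basal fluorescence ratio during 140 s after agonist addition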
CHO-K1 Ca antag – nonselective inhibitor or artifact in parental CHO-K1 cells | inhibition, % at 3 µM | actives 0.6% (n = 360,000) | ATP-induced calcium, Fluo-8 fluorescence;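 active = inhibition above a per-plate cutoff, the plate's mean sample inhibition plus 3 SD, cut at about 24% in these data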
M1 PAM parental – counter-screen for M1 PAMs: effect in parental CHO-K1 cells | ATP EC20, Fluo-8 calcium fluorescence; 0% at ATP EC20, 100% at ATP max | activation, % at 3 µM | actives 0.02% (n = 360,000);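 active = activation above the run cutoff, the mean activation of all test compounds plus 3 SD, cut at about 40% in these data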;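 also: peak over basal fluorescence ratio in a 140 s read after ATP addition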
M1 ag – agonists of human M1 muscarinic receptor; P11229; CHO-K1 hM1, Fluo-8 calcium fluorescence, agonist mode; 0% DMSO, 100% acetylcholine EC100; activation, % at 3 µM; actives 0.33% (n = 360,000); AID 588814;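 active = activation above the run's mean compound activation plus 3 SD, cut at about 16% in these data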;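 also: peak over basal fluorescence ratio within a 140 s kinetic read after compound addition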
Hits are given with their value; 0 = inactive; - = not tested or not shown.

SMILES	M1 ag parental	CHRM1 PAM	CHRM1 antagonist	CHO-K1 Ca antag	M1 PAM parental	M1 ag
C[C@H](CO)N1C[C@H](C)[C@@H](CN(C)S(=O)(=O)c2cccs2)Oc2ccc(NC(=O)CCC(F)(F)F)cc2C1=O	0	0	57	0	0	0
O=[N+]([O-])c1ccc(N/N=C/c2c[nH]c3ccccc23)cc1	15	0	34	26	0	0
c1ccc(C2[C@H]3CN(CC4CCCCC4)[C@H](c4ccccc4)C34CC2(c2ccccc2)C4)cc1 (some centres undefined)	0	0	0	0	0	0
CN(C)c1cc[n+](CC(=O)N2c3ccccc3Sc3ccccc32)cc1	0	0	100	0	0	0
COC(=O)c1ccccc1NC(=O)CCc1ccccc1	0	0	0	24.1	0	0
Cn1c(-c2cccc([N+](=O)[O-])c2)cnc1NCc1cccc([N+](=O)[O-])c1	0	0	0	0	0	0
CCc1nc2ccc(C(=O)NCCCn3ccnc3)cn2c1N(CC)CCOC	0	0	0	0	0	0
COc1ccc(C(=O)NNC(=S)NC(=O)c2cc(-c3ccccc3)nc3ccccc23)cc1	30	0	0	0	0	0
Cc1ccc(C(=O)N2CCC(C(=O)Nc3cccc([N+](=O)[O-])c3)CC2)cc1	0	0	0	0	0	0
O=S(=O)(/N=S1\CC=CCN1S(=O)(=O)c1ccccc1)c1ccccc1 (centres undefined)	35	0	0	0	0	38
O=C(c1ccccc1)c1nn(-c2ccc(Cl)cc2)c(=O)cc1C(F)(F)F	19	0	0	0	0	0
O=C(Cc1c(F)cccc1Cl)OCC(=O)c1ccc[nH]1	0	0	0	0	0	0
Fc1ccc(-n2nnnc2-c2cnc(-c3cccs3)nc2C(F)(F)F)cc1	0	0	57.5	0	0	0
CC(C)c1ccc(CCNC(=O)c2cccc(S(=O)(=O)N3CCN(C)CC3)c2)cc1	16	0	0	0	0	0
COC(=O)c1cccc(C23CC4(C2)[C@H](CN(C)[C@@H]4c2ccccc2)C3c2ccc(C(F)(F)F)cc2)c1 (some centres undefined)	0	0	0	0	0	0
Nc1nnc(/C=C/c2ccccc2)s1	0	0	0	0	0	0
CC1(NC(=S)Nc2ccc(NC(=S)NC3(C)CCS(=O)(=O)C3)cc2)CCS(=O)(=O)C1 (centres undefined)	0	0	0	0	0	17
Cc1cccc(NC(=O)C2CCCN2/C=C/C(=O)C(F)(F)F)c1C (centres undefined)	0	0	0	0	0	0
CC1CC(O)C(C)CN1 (centres undefined)	0	0	0	0	0	0
C=CCN(c1ccccc1OC)S(=O)(=O)c1cccc(C(=O)OCC(=O)c2c(N)n(C)c(=O)n(C)c2=O)c1	0	0	31	0	0	0
CCOc1ccccc1N1CCN(C2=C(NS(=O)(=O)c3cccs3)C(=O)c3ccccc3C2=O)CC1	0	0	60	0	0	0
CCc1ccc([C@@H]2CC=C(C(=O)O)[C@H](c3ccc(F)cc3)N2S(=O)(=O)c2ccc(C)cc2)cc1	0	0	0	0	0	0
Cc1nc2c(OCc3ccc(F)cc3)cccn2c1N(C)C(=O)CCC1CCCC1	0	0	43	0	0	0
CC(C)N(CCNC(=O)C1CCCN(c2ncnc3c2nc2n3CCCCC2)C1)Cc1ccccc1 (centres undefined)	0	0	38.0	0	0	0
CCn1c(SCCN2CCCCC2)nnc1-c1ccc(S(=O)(=O)N2CCOCC2)cc1	0	0	93	0	0	0
SMILES	M1 ag parental	CHRM1 PAM	CHRM1 antagonist	CHO-K1 Ca antag	M1 PAM parental	M1 ag
C=CCNC(=O)c1ccccc1Cl	19	0	0	0	0	0
NS(=O)(=O)c1ccc(CCNS(=O)(=O)c2cccc(C(=O)O)c2)cc1	0	0	0	0	0	0
COc1cc(C(=O)NC(=S)NNC(=O)c2ccc3c(c2)OCO3)cc(OC)c1OC	0	0	0	0	0	17
Cc1cc([N+](=O)[O-])nn1Cc1ccc(C(=O)N/N=C/c2ccc(N(C)C)cc2)cc1	0	0	0	0	0	0
COc1ccc(C(=O)c2cn[nH]c2-c2cc(C)ccc2O)cc1	0	0	0	0	0	0
NNC(=O)c1cc(C23CC4CC(CC(C4)C2)C3)[nH]n1	17	0	0	0	0	0
COC(=O)c1cn(CC(=O)Nc2ccccc2C)c2ccccc12	0	0	0	0	0	0
CS(=O)(=O)c1ccc2nc(NC(=O)Nc3cccc(Cl)c3)sc2c1	15.7	0	32.6	0	0	0
O=C(O)c1cccc(Nc2nc(-c3ccc([N+](=O)[O-])cc3)nc3ccccc23)c1	0	0	0	0	0	0
Fc1cccc(Nc2c3c(nc4ccccc24)CCC3)c1	0	0	0	0	0	0
O=C(c1ccc(Cl)c(S(=O)(=O)N2CCc3ccccc32)c1)N1CCN(c2ccccc2O)CC1	0	0	25	0	0	0
c1ccc(-c2ccccc2OCCCCN2CCCCC2)cc1	0	0	32.3	0	0	0
COc1ccc(NC(=O)N/C=C/c2ccccc2)cc1	16	0	0	0	0	0
CC(=NNc1nc2ccccc2o1)c1ncccn1	0	0	0	31	0	0
CC[C@H](C)[C@H]1CNC(=S)N1CC1CCN(CCCC2CCCC2)CC1	0	0	38.4	0	0	0
COc1cccc(OC)c1C(=O)Nn1c(-c2cccc(C)c2)nc2ccccc2c1=O	0	0	0	24	0	0
Cn1c(=O)c2c(nc(NCc3ccco3)n2C)n(C)c1=O	0	0	0	0	0	0
CCN(CC)CCOC(=O)c1c(C)oc2ccc(OC)cc12	0	0	25	0	0	0
COC(=O)c1ccc(COC(=O)c2ccc(CS(=O)(=O)c3ccc(C)cc3)cc2)cc1	0	0	22	0	0	0
O=C(c1ccc(=O)oc1)N1CCN(C(c2ccccc2)c2ccccc2)CC1	0	0	77	0	0	0
CSc1nsc(SC)c1NC(=O)Nc1ccccn1	0	0	0	0	49	0
CCN1C(=O)[C@H]2[C@@H](c3ccc(C(F)(F)F)cc3)N[C@]3(CCCN(Cc4ccco4)C3=O)[C@H]2C1=O	0	0	0	0	0	0
O=C(CS(=O)(=O)c1ccccc1)NCc1ccc(Cl)cc1	0	0	0	0	0	0
O=C(Cn1nnc(-c2ccccc2)c1COc1ccc2ccccc2c1)NCC1CC1	0	0	0	0	0	0
O=C(NCc1ccccn1)C(=O)Nc1nc(C23CC4CC(CC(C4)C2)C3)cs1	0	0	0	0	0	0
